Structures can show the parent of a compound that is named as a salt. ± gives the standard deviation.
Columns and labels:
[1] = test system: Jurkat; test: mean cell size (FSC-A) relative to DMSO control (fraction of control); higher = larger cells; details: 48 h
Outline: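 Jurkat cells at 600 cells/µl were incubated for 1 h and then treated for 48h with the Enzo Screen-Well FDA Approved Drug Library v2.0 at 25µM, with DMSO at 0.9% (v/v) final. Compounds that reduced counts below 20% of controls were retested in 10-fold dilutions down to 25nM. Cell count and mean cell size, taken as forward scatter area, were measured by flow cytometry relative to solvent-only controls. Each plate carried 6-12 controls, and values are means of 3 biological replicates.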

[2] = test system: Jurkat; test: cell count relative to DMSO control (fraction of control); higher = more cells (less growth inhibition); details: 48 h

Work on `O=C1N=C(O)CN1N=Cc1ccc(-c2ccc([N+](=O)[O-])cc2)o1` [Dantrolene·Na] (concentration: 25 µM) yielded a mean cell size [1] of 1 ± 0.021 and a cell count [2] of 0.837 ± 0.068.

With `CC(C)N1CCN(c2ccc(OCC3COC(Cn4cncn4)(c4ccc(Cl)cc4Cl)O3)cc2)CC1` (configuration not stated) [Terconazole] (concentration: 25 µM) the mean cell size [1] was 0.891 ± 0.017 and the cell count [2] was 0.299 ± 0.11.

For `CC(O)(P(=O)(O)O)P(=O)(O)O` [Etidronate Disodium] (concentration: 25 µM), the mean cell size [1] was 1 ± 0.052 and the cell count [2] was 0.595 ± 0.17.

`O=C1c2c(O)ccc(O)c2C(=O)c2c(NCCNCCO)ccc(NCCNCCO)c21` [Mitoxantrone·HCl] (concentration: 25 nM) gave a mean cell size [1] of 1.43 ± 0.11 and a cell count [2] of 0.2 ± 0.063.

With `OC[C@@H](O)[C@@H](O)[C@H](O)[C@H](O)CO` [Mannitol] (concentration: 25 µM) the mean cell size [1] was 0.947 ± 0.041 and the cell count [2] was 0.977 ± 0.097.

In the case of `Clc1ccc(CCC(Cn2ccnc2)Sc2c(Cl)cccc2Cl)cc1` (configuration not stated) [Butoconazole Nitrate] (concentration: 25 µM), the mean cell size [1] is reported as 0.953 ± 0.05 and the cell count [2] is reported as 0.953 ± 0.094.
